Molecules are shown by their SMILES. Several values for one entry are separate records, joined by “and”; a condition that tells them apart may be missing. Identical values can stand only once. About 83,000 compounds went through this panel and 20% of them were active in at least one assay; those are over-represented in the sample as a whole.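 Compound tested at a single concentration for 48 hours in 96-well plates; a percent growth value below 10 was scored as active.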 Activity calls are given as the source filed them.

In the first test the test system is NCI-H23 lung. In words: NCI-60 one-dose screen, 48 h (100 = growth as untreated, 0 = no growth, -100 = all killed). The note with it: 10 µM. On the procedure: Growth inhibition of the NCI-H23 human Non-Small Cell Lung tumor cell line is measured as a screen for anti-cancer activity. Cells are grown in 96 well plates and exposed to the test compound for 48 hours. Compounds are tested at a single concentration, which is 10^-5 M for most compounds. The reported endpoint is percent growth (GI% or GIPRCNT), where numbers from 0 - 100% represent growth inhibition, and numbers from -100% - 0 represent cell death. For example, a value of 40 represents 60% growth inhibition. A value of 0 means no net growth occurred over the course of the experiment. A value of -40 indicates 40% of cells at the beginning of the experiment died by the end of the experiment. A value of -100 means all cells are dead at the end of the experiment.
NCI-60 Human Tumor Cell Lines Screen was performed using the standard one-dose NCI protocol, which is described in more detail at https://dtp.cancer.gov/discovery_development/nci-60/default.htm.
Compounds with GIPRCNT values below 10 were considered active. Activity score was based on GIPRCNT using the following formula: […]
Score is 0 for GIPRCNT values of 100 or above, 50 for GIPRCNT values of 0, and 100 for GIPRCNT values of -100.
`O=C(O)c1sccc1O`: the growth is 80.1% (inactive). Consider `COc1ccc(Cl)cc1C(=O)NCCc1ccc(S(=O)(=O)NC(=O)NC2CCCCC2)cc1`, for which the growth is 103% (inactive) and 104% (inactive).

Staying with this test, now noted: 10 µM unless noted.
`Cc1cc(O)c(C(C)C)cc1S(=O)(=O)O` (tested in a mixture with another compound): the growth was 87.6% (inactive) and 13% (inactive) and 102% (inactive). Consider `CC(=O)Nc1ccc(O)cc1`, for which the growth is 99.3% (inactive) and 112% (inactive) and 102% (inactive). Still for that read-out and setting: with `CCN(CC)CCC(CNc1c2ccc([N+](=O)[O-])cc2nc2cc(OC)c(OC)cc12)c1ccccc1` (stereo not given) the figure was -86.4% (active) and -71.3% (active); with `O=C1OC2(c3ccccc31)c1ccc(O)c(O)c1Oc1c2ccc(O)c1O`, 105% (inactive) and 102% (inactive); with `O=C(CCc1ccc(O)cc1)N/N=C/c1cc(Br)ccc1O`, 61.4% (inactive).

On to `CCc1c(CC(=O)O)c2cc(C)ccc2n1Cc1ccc(Cl)cc1`, for which the growth was 97.3% (inactive) and 90% (inactive).

`CCOc1ccc2cc(-c3nn(CC4CCN(C)CC4)c4ncnc(N)c34)ccc2c1`: the growth is 74.2% (inactive) and 63.5% (inactive). Same read-out and setting: the same measure for `Cc1ccc(S(=O)(=O)Nc2nc3ccccc3nc2Nc2ccc3nsnc3c2)cc1`: 48.7% (inactive) and 37.8% (inactive); for `Nc1cc(-c2cccc(OC(F)(F)F)c2)nc2ccc(N3CCCC3)cc12`: 43.5% (inactive) and 40.1% (inactive) and 38.5% (inactive). On the same count and under the same terms, the same measure for `CCN(CC)CCc1nc(-c2ccccc2)no1`: 83.8% (inactive) and 102% (inactive); for `CC(O)Cn1cnc2c1c(=O)n(C)c(=O)n2C` (stereo not given): 96.7% (inactive); for `O=C(N/N=C/c1ccc2c(c1)OCO2)c1ccncc1`: 99% (inactive) and 101% (inactive). The same measure, in the same setting: the same measure for `O=[N+]([O-])c1ccccc1N(S(=O)(=O)c1ccccc1)S(=O)(=O)c1ccccc1`: 106% (inactive) and 95.9% (inactive); for `Cc1cc(=O)[nH]c(O)c1C#N`: 103% (inactive) and 97.6% (inactive); for `O=C(Nc1ccc(Cl)cc1)c1cc2ccccc2cc1O`: 12.2% (inactive) and 4.22% (active).

Consider `COC(=O)/C=C/c1cc(O)c2c(c1)C(C(=O)OC)C(c1ccc(O)c(O)c1)O2` (stereo not given), for which the growth is 30.8% (inactive) and 27.3% (inactive). As for `CN1CCN(CCC=C2c3ccccc3Sc3ccc(S(=O)(=O)N(C)C)cc32)CC1`, the growth is 84.4% (inactive) and 91% (inactive). Regarding `N#CC(C#N)=C/C=C/c1cccc([N+](=O)[O-])c1`, the growth is 19.4% (inactive) and -19.3% (active). As for `COc1cc(/C=N/Nc2nc3c([nH]2)c(=O)n(C)c(=O)n3C)ccc1O`, the growth was 93.6% (inactive) and 111% (inactive).

For `CC(C)Oc1ccc2cc(-c3nn(CC4CCNCC4)c4ncnc(N)c34)ccc2c1`, the growth was 67.3% (inactive) and 42.6% (inactive).

As to `CCNC(=O)Nc1ccc(-c2nc3c(c(N4CCOC[C@@H]4C)n2)CCN(C2COC2)C3)cc1`, the growth is 50.8% (inactive) and 20.1% (inactive).

In the case of `CN1C(=O)C(N=Nc2ccc([N+](=O)[O-])cc2)SC1=S` (stereo not given), the growth was 64.1% (inactive) and 43.7% (inactive). On the same count and under the same terms, the same measure for `CC(C(=O)O)n1cc(C#N)c(=O)[nH]c1=O` (stereo not given): 108% (inactive) and 111% (inactive).

As for `CC(C)CNC(=O)c1ccccc1C(=O)NC1(C(=O)NCC(C)C)CCCC1`, the growth is 100% (inactive) and 108% (inactive). Consider `OC(COc1cccc2ccccc12)CN1CCN(c2ccc(Cl)cc2)CC1` (stereo not given), for which the growth was 84.6% (inactive) and 86.5% (inactive). The same measure, in the same setting: with `CC(=O)c1ccccc1O` the figure was 103% (inactive) and 97.7% (inactive); with `OCCN1CCN(CCO)CC1`, 95.3% (inactive) and 99.7% (inactive) and 110% (inactive); with `COc1ccc2ccccc2c1/C=N/N1CCCCC1`, 97.2% (inactive). Same read-out and setting: the same measure for `COc1ccc2nc(Cl)cc(C)c2c1`: 101% (inactive) and 107% (inactive); for `CCN(CC)CCCC(C)N(Cc1ccccc1)CC(O)c1ccc(Cl)cc1` (stereo not given): 106% (inactive) and 101% (inactive).

On to `CCN(CC)C(=S)SSC(=S)N(CC)CC`, for which the growth is 91% (inactive) and 111% (inactive). The same measure, in the same setting: with `CN(C)c1ccc(C(=C2C=CC(=[N+](C)C)C=C2)c2ccccc2Cl)cc1` the figure was -52.2% (active) and -82.2% (active). As to `Cc1ccc(S(=O)(=O)Nc2ccc3cc([N+](=O)[O-])ccc3c2[N+](=O)[O-])cc1`, the growth was 65.7% (inactive) and 92.6% (inactive). On the same count and under the same terms, with `Nc1cc2c(cc1N)-c1ccccc1C2` the figure was 93.1% (inactive) and 88.3% (inactive). The same measure, in the same setting: with `CN(C)c1ccc(/C=C(\C#N)c2ccccc2)cc1` the figure was 29.3% (inactive) and 36.4% (inactive) and 44.1% (inactive); with `CC1CCCC(=O)O1` (stereo not given), 104% (inactive) and 97.1% (inactive).

The test is the same for the next values; noted with them: 100 µM.
For `O=C(O)c1sccc1O`, the growth was 37.2% (inactive). The same measure, in the same setting: with `COc1ccc(Cl)cc1C(=O)NCCc1ccc(S(=O)(=O)NC(=O)NC2CCCCC2)cc1` the figure was 81.8% (inactive).

For the origin of these results see PubChem BioAssay (NCI).
